Measured values: PubChem BioAssay (NCATS)
Inconclusive results are not listed. Values without a mark were called inactive. Calls follow the shape of the dose curve; as a rule, active = well fitted inhibition curve with a large enough effect; inconclusive = small, poorly fitted or top-dose-only effect; inactive = no such curve, though single readings can be large or run the other way.

target: Retinaldehyde dehydrogenase 3 (Homo sapiens) (UniProt P47895); assay: qHTS for Inhibitors of the Aldehyde Dehydrogenase Family (ALDH1A3) Primary screen (AID 2061315); conditions: ALDH inhibition qHTS; series mostly up to 56 µM; activity change, negative = inhibition: at the top concentration;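 also: plate controls were DMSO vehicle for no effect and reference inhibitor for full effect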

Compound	activity change, negative = inhibition
CCOP(=O)(OCC)Oc1ccc2c(C)cc(=O)oc2c1	0.328%
C[C@]12CC[C@H](OC3OC(CO)C(O)C(O)C3OC3OC(CO)C(O)C(O)C3O)C[C@@H]1CC[C@@H]1C2CC[C@]2(C)[C@@H](C3=CC(=O)OC3)CC[C@]12O (stereo partly drawn)	9.36% [at 16.9 µM]
CC(=O)OC1CC(O)C(C)(C)C2CC(OC(C)=O)C3(C)C(CCC4(C)C(c5ccoc5)C(=O)C5OC543)C12C (stereo not drawn)	10.1% [at 28 µM]
CC1=CC2/C=C(\C)CCCC(O)/C=C/C(=O)OC23C(=O)NC(CC(C)C)C3C1C (stereo not drawn)	0.745%
N#CC(OC1OC(COC2OC(CO)C(O)C(O)C2O)C(O)C(O)C1O)c1ccccc1 (stereo not drawn)	2.48% [at 28 µM]
CC(O)(c1ccccc1)C(Cc1ccc(Cl)cc1)n1cncn1 (stereo not drawn)	-0.529%
CC[C@@H]1C[C@H]2CC[C@H](O2)[C@H](C)C(=O)O[C@@H](C)C[C@@H]2CC[C@@H](O2)[C@@H](C)C(=O)O[C@H](C)C[C@H]2CC[C@H](O2)[C@H](C)C(=O)O[C@@H](C)C[C@@H]2CC[C@@H](O2)[C@@H](C)C(=O)O1	12.8% [at 16.9 µM]
C[C@H]1O[C@@H](n2cnc3c(N)ncnc32)C[C@@H]1O	7.56%
CO/C1=C\C(C)=C\[C@@H](C)[C@@H](O)[C@@H](C)C/C(C)=C/C=C/[C@H](OC)[C@@H]([C@@H](C)[C@@H](O)[C@H](C)[C@@]2(O)C[C@@H](O)[C@H](C)[C@@H](C(C)C)O2)OC1=O	4.87% [at 16.9 µM]
C=C(C)[C@@]12O[C@@H]1[C@@]1(C)C(=C[C@H]2O)CC[C@@H](O)[C@@H]1C	-1.21%
C[C@H]1CCC[C@H](O)CCC/C=C/c2cc(O)cc(O)c2C(=O)O1	14.8%
CC[C@H]1C[C@@H]2CC[C@@H](O2)[C@@H](C)C(=O)O[C@H](CC)C[C@H]2CC[C@H](O2)[C@H](C)C(=O)O[C@@H](C)C[C@@H]2CC[C@@H](O2)[C@@H](C)C(=O)O[C@H](CC)C[C@H]2CC[C@H](O2)[C@H](C)C(=O)O1	-13.4% [at 16.9 µM]
COCC1OC(=O)c2coc3c2C1(C)C1=C(C3=O)C2CCC(=O)C2(C)CC1O (stereo not drawn)	-14.9%
COC(=O)C1(C)CCC(=O)C2(C)c3c(O)cc(C(C)C)cc3C(O)C(OC(C)=O)C12 (stereo not drawn)	2.67% [at 28 µM]
CCCCOC(=O)c1ccnc2cc(C(OCCN3CCCCC3)c3ccccc3Cl)sc12 (stereo not drawn)	-6.52%
COC1CC(O[C@H]2CC[C@@]3(C)C(=CCC4C3C(O)[C@@H](O)[C@]3(C)[C@@H](C(C)=O)CC[C@]43O)C2)OC(C)C1OC1CC(OC)C(OC2OC(C)C(O)C(O)C2O)C(C)O1 (stereo partly drawn)	3.04% [at 16.9 µM]
CC[C@@H]1/C=C/C=C/C[C@H](C)C(O)[C@](C)(O)C(=O)[C@H](C)C(O)[C@H](C)C(=O)[C@H](C)[C@@H](O)[C@H](C)/C=C/C(=O)O[C@H]2[C@@H](C)[C@@H](CC1)O[C@]1(O[C@H](C[C@H](C)O)[C@H](C)CC1=O)[C@@H]2C (stereo partly drawn)	26% [at 16.9 µM]
CN1[C@H]2C[C@H](OC(=O)[C@H](CO)c3ccccc3)C[C@@H]1[C@@H](O)C2	4.35%
C[C@@H]1CCC2[C@@H](C)C(=O)OC3O[C@@]4(C)CCC1[C@]32OO4 (stereo partly drawn)	2.88%
C=C(C)[C@@H]1[C@H]2OC(=O)[C@H]1[C@]1(O)C[C@H]3O[C@]34C(=O)O[C@H]2[C@]14C	0.881%
CO[C@H]1C[C@H](O[C@H]2CC[C@]3(C=O)[C@H]4CC[C@]5(C)[C@@H](C6=CC(=O)OC6)CC[C@]5(O)[C@@H]4CC[C@]3(O)C2)O[C@H](C)[C@H]1O	-4.22% [at 28 µM]
CN1C[C@@H]2CN(c3ccc(-c4ccccc4)nn3)C[C@@H]2C1	-20.9%
CC12CCC3C(CCC4(O)CC(O)CCC34C=O)C1(O)CCC2C1=CC(=O)OC1 (stereo not drawn)	-14.6%
CC(C)(C)NC[C@H](O)c1ccc(O)cc1Cl	-9.01%
CN(CC[C@H](N)CC(=O)N[C@H]1C=C[C@@H](n2ccc(N)nc2=O)O[C@@H]1C(=O)O)C(=N)N	7.62% [at 11.2 µM]
CN1C(=O)c2ccccc2NC(=O)[C@]12O[C@@H]2c1ccccc1	-1.11%
COc1cc(O)c2c(c1)/C=C/C[C@@H](O)[C@@H](O)C(=O)CCC[C@H](C)OC2=O	1.67%
COC(=O)C1(C)CCC(O)C2(C)c3c(O)cc(C(C)C)cc3C(O)C(OC(C)=O)C12 (stereo not drawn)	12% [at 28 µM]
